Data as given in publication PMC7862700, “An all-to-all approach to the identification of sequence-specific readers for epigenetic DNA modifications on cytosine”.

Legend:
Test in all cases: DAPPL (digital affinity profiling via proximity ligation, sequencing); 10 mM Tris-HCl pH 7.5, 50 mM NaCl, 1 mM DTT, 4% glycerol, room temperature, 30 min; GST-TFs on glutathione beads, 16-mer random dsDNA library, 0.1% formaldehyde crosslink after washing; high values mean tight binding
FLI1 = biological target: T1, FLI1 (Homo sapiens, UniProt Q01543 1-452); conditions: protein: recombinant; tags: N-terminal GST; dsDNA, one strand shown
T1 sequence: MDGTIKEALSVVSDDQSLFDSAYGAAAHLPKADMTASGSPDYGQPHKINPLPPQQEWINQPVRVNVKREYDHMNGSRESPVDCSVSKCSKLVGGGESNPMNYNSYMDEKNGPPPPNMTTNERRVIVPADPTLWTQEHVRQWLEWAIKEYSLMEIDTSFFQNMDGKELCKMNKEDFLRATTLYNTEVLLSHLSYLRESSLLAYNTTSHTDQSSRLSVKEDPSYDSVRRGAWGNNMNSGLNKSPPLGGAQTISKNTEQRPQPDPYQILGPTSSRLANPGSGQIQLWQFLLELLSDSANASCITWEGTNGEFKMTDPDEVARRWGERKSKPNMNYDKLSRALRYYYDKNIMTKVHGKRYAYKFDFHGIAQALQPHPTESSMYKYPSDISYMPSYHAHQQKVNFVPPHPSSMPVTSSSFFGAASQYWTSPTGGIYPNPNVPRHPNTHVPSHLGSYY
How it was run: (§1)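 GST fusions of human transcription factors were expressed in yeast and captured with glutathione beads. Once given DNA barcodes and pooled alongside a tag-only sample, they were incubated for 30 min at room temperature with 200 nmole of a random double-stranded 16-mer DNA library in Tris/NaCl/DTT/glycerol buffer, then washed, crosslinked (0.1% formaldehyde), proximity-ligated, PCR-amplified and sequenced on an Illumina NextSeq500. The binding signal of each hexamer is its read frequency for a factor divided by its frequency for the tag-only sample.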

ELK1 = biological target: T2, ELK1 (Homo sapiens, UniProt P19419 1-428); conditions: protein: recombinant; tags: N-terminal GST; dsDNA, one strand shown
T2 sequence: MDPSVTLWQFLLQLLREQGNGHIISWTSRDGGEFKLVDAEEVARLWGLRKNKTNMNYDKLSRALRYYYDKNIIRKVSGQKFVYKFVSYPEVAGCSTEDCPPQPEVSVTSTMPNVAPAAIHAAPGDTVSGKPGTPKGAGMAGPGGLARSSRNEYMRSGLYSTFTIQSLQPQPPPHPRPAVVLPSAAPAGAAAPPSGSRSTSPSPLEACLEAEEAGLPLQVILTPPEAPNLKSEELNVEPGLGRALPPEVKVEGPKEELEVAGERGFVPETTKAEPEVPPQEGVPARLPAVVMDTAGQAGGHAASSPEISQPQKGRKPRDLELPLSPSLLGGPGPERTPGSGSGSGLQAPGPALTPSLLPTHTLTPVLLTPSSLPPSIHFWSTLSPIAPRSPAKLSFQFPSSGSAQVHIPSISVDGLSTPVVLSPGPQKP
How it was run: as §1

GABPA = biological target: T3, GABPA (Homo sapiens, UniProt Q06546 1-454); conditions: protein: recombinant; tags: N-terminal GST; dsDNA, one strand shown
T3 sequence: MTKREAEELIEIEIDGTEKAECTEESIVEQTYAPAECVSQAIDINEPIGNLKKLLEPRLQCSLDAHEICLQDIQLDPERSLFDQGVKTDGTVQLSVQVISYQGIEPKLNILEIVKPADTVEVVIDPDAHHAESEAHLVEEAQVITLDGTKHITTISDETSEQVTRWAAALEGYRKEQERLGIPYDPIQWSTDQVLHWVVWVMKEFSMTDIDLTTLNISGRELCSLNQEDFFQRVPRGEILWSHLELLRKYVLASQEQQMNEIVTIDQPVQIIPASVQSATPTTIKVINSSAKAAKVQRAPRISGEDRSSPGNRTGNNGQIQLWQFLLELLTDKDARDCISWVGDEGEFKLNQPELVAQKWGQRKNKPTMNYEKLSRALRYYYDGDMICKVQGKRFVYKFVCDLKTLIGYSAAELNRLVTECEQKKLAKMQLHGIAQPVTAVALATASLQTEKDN
How it was run: as §1

ERG = biological target: T4, ERG (Homo sapiens, UniProt P11308 1-479); conditions: protein: recombinant; tags: N-terminal GST; dsDNA, one strand shown
T4 sequence: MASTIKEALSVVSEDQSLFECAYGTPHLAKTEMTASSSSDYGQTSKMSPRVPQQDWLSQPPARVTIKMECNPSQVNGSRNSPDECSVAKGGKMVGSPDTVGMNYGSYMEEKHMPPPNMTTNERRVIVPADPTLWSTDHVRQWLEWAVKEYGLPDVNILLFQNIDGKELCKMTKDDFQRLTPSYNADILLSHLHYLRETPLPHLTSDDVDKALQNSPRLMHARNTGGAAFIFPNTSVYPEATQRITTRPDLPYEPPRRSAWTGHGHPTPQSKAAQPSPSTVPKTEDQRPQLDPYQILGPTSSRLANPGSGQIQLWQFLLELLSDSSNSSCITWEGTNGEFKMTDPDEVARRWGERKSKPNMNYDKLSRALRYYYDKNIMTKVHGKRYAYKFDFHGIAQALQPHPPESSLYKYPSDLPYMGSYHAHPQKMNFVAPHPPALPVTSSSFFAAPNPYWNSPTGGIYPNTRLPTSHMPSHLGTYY
How it was run: as §1

ELF1 = ELF1 (Homo sapiens, UniProt P32519 1-619); conditions: protein: recombinant; tags: N-terminal GST; dsDNA, one strand shown
How it was run: as §1

EHF = biological target: T5, EHF (Homo sapiens, UniProt Q9NZC4 1-300); conditions: protein: recombinant; tags: N-terminal GST; dsDNA, one strand shown
T5 sequence: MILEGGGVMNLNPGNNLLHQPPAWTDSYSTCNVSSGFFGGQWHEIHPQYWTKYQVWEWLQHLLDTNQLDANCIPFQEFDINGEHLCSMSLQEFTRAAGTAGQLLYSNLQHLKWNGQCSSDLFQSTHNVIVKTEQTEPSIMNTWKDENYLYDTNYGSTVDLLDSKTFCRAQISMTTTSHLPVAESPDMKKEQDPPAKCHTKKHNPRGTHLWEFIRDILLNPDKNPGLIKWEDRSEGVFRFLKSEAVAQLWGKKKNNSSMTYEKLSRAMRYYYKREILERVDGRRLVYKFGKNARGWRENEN
How it was run: as §1

SPI1 = SPI1 (Homo sapiens, UniProt P17947 1-270); conditions: protein: recombinant; tags: N-terminal GST; dsDNA, one strand shown
How it was run: as §1

SPIB = SPIB (Homo sapiens, UniProt Q01892 1-262); conditions: protein: recombinant; tags: N-terminal GST; dsDNA, one strand shown
How it was run: as §1

ELK3 = biological target: T6, ELK3 (Homo sapiens, UniProt P41970 1-407); conditions: protein: recombinant; tags: N-terminal GST; dsDNA, one strand shown
T6 sequence: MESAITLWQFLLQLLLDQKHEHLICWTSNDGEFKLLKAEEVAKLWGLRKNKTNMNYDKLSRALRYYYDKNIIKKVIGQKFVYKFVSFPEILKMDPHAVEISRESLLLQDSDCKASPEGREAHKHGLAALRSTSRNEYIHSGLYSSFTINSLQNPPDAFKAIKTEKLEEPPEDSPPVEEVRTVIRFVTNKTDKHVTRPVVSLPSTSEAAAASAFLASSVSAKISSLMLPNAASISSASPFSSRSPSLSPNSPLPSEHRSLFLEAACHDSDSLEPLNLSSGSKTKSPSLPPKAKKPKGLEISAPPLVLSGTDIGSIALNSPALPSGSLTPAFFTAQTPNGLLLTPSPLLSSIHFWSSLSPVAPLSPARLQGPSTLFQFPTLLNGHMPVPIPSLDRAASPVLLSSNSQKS
How it was run: as §1

FEV = biological target: T7, FEV (Homo sapiens, UniProt Q99581 1-238); conditions: protein: recombinant; tags: N-terminal GST; dsDNA, one strand shown
T7 sequence: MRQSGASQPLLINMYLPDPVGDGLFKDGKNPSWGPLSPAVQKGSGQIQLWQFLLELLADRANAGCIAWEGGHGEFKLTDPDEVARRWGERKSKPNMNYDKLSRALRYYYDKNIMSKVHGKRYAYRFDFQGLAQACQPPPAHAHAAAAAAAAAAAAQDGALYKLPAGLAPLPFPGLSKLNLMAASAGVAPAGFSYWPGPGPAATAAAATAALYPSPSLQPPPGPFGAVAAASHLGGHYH
How it was run: as §1

ETV5 = ETV5 (Homo sapiens, UniProt P41161 1-510); conditions: protein: recombinant; tags: N-terminal GST; dsDNA, one strand shown
How it was run: as §1

HSF1 = HSF1 (Homo sapiens, UniProt Q00613 1-529); conditions: protein: recombinant; tags: N-terminal GST; chain copies: 3; dsDNA, one strand shown
How it was run: as §1

SPIC = biological target: T8, SPIC (Homo sapiens, UniProt Q8N5J4 1-248); conditions: protein: recombinant; tags: N-terminal GST; dsDNA, one strand shown
T8 sequence: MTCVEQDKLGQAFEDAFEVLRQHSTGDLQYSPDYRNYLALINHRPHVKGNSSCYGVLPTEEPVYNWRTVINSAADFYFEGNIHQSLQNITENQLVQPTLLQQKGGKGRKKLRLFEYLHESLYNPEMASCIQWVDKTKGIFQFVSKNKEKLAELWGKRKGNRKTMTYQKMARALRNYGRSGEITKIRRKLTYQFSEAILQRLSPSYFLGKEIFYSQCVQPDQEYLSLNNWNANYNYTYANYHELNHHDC
How it was run: as §1

ELF4 = ELF4 (Homo sapiens, UniProt Q99607 1-663); conditions: protein: recombinant; tags: N-terminal GST; dsDNA, one strand shown
How it was run: as §1

ELK4 = biological target: T9, ELK4 (Homo sapiens, UniProt P28324-2 1-405); conditions: protein: recombinant; tags: N-terminal GST; dsDNA, one strand shown
T9 sequence: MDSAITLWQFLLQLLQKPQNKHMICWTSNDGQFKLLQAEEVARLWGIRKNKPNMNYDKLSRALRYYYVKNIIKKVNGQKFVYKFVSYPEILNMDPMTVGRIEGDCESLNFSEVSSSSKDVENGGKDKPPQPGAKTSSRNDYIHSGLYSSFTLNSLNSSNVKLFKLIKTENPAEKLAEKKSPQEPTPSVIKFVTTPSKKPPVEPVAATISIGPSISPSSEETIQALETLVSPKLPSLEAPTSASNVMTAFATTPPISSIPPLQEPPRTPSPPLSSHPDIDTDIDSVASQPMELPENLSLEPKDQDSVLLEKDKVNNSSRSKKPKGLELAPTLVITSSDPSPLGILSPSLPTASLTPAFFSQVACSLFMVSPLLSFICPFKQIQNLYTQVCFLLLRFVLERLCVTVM
How it was run: as §1

ETV2 = biological target: T10, ETV2 (Homo sapiens, UniProt O00321 1-342); conditions: protein: recombinant; tags: N-terminal GST; dsDNA, one strand shown
T10 sequence: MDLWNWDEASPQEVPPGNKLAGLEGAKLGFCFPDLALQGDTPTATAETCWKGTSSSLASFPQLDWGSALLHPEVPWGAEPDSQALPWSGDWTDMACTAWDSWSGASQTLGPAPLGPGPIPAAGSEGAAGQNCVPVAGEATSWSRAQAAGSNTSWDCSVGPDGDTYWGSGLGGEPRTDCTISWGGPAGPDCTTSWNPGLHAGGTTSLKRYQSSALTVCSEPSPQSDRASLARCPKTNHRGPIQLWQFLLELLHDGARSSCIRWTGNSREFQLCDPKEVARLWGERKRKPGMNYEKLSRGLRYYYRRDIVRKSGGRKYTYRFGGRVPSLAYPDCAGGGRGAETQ
How it was run: as §1

ELF3 = biological target: T11, ELF3 (Homo sapiens, UniProt P78545 1-371); conditions: protein: recombinant; tags: N-terminal GST; dsDNA, one strand shown
T11 sequence: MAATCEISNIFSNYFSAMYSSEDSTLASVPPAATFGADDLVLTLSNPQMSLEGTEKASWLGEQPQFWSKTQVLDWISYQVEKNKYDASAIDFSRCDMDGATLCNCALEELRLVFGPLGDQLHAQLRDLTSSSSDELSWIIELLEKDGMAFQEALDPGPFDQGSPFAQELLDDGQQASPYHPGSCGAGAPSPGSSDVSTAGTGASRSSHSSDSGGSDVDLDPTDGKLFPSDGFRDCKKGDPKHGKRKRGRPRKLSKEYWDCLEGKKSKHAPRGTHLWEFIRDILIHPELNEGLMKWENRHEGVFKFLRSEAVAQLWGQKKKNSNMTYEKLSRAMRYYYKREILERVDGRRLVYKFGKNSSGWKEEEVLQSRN
How it was run: as §1

CRX = CRX (Homo sapiens, UniProt O43186 1-299); conditions: protein: recombinant; tags: N-terminal GST; dsDNA, one strand shown
How it was run: as §1

ETV1 = ETV1 (Homo sapiens, UniProt P50549 1-477); conditions: protein: recombinant; tags: N-terminal GST; dsDNA, one strand shown
How it was run: as §1

Chain of ELF4 (Q99607 whole entry): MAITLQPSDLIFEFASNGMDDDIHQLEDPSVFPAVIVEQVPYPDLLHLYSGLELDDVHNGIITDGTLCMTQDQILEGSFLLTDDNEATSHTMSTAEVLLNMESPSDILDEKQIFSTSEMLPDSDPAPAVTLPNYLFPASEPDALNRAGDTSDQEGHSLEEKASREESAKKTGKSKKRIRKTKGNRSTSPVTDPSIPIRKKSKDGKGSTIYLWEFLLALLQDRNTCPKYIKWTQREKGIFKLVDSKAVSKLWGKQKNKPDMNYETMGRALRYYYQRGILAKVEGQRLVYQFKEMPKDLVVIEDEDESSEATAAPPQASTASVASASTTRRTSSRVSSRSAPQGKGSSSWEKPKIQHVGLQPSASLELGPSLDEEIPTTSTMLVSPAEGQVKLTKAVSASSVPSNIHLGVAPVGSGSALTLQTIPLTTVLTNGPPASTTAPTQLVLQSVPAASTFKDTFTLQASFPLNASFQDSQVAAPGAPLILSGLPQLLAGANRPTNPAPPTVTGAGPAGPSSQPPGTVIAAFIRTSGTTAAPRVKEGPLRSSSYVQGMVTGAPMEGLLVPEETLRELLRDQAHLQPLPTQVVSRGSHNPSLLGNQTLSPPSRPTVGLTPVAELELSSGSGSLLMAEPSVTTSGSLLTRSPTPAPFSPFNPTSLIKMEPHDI
Chain of CRX (O43186 whole entry): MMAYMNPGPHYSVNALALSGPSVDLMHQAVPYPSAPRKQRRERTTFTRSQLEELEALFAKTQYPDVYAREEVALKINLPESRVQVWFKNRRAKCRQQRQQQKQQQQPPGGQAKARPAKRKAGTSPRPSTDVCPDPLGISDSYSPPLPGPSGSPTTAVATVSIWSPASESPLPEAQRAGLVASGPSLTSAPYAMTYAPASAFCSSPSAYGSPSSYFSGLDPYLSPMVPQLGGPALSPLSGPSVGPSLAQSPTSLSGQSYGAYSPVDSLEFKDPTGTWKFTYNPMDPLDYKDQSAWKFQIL
Chain of HSF1 (Q00613 whole entry): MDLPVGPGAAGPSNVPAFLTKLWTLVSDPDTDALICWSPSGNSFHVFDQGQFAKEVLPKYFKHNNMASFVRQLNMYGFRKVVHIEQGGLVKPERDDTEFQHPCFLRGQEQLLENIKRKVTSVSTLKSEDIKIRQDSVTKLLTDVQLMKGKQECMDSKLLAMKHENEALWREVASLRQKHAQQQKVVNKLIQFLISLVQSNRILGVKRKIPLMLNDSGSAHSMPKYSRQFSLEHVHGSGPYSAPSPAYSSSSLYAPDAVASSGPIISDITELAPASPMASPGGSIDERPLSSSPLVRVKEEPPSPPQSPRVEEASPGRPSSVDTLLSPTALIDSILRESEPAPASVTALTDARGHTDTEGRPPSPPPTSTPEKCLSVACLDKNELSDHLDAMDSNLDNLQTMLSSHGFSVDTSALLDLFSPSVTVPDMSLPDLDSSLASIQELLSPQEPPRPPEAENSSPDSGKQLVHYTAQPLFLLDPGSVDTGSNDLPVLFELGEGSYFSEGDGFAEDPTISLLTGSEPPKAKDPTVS
Chain of ETV1 (P50549 whole entry): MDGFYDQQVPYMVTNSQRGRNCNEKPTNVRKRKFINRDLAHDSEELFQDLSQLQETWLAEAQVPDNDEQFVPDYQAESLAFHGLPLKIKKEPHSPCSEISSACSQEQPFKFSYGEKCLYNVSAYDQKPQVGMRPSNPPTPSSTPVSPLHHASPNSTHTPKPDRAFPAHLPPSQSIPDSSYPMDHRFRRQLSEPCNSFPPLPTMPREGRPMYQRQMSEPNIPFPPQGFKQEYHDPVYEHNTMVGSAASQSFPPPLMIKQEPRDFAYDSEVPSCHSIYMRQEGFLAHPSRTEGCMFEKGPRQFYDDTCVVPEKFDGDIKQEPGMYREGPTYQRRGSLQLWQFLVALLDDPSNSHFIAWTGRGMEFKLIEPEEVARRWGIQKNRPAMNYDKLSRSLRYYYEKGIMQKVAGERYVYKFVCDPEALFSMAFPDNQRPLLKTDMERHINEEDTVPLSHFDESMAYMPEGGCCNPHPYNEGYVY
Chain of ELF1 (P32519 whole entry): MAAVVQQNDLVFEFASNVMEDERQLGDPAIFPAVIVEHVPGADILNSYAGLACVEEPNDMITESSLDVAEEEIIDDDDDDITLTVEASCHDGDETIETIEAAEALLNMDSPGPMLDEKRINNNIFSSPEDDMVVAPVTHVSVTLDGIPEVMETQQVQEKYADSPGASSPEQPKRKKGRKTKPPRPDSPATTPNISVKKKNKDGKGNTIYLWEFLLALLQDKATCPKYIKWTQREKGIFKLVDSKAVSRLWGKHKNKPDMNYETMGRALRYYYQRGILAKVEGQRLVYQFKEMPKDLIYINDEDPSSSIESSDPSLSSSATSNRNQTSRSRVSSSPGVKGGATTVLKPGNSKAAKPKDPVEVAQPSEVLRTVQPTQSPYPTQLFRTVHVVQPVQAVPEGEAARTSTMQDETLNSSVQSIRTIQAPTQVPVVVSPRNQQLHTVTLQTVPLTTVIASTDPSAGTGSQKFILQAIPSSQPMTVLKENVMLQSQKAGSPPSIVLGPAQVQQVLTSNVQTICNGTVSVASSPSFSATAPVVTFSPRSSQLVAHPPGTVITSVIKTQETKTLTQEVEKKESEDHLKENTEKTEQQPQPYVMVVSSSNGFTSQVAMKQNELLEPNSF
Chain of SPIB (Q01892 whole entry): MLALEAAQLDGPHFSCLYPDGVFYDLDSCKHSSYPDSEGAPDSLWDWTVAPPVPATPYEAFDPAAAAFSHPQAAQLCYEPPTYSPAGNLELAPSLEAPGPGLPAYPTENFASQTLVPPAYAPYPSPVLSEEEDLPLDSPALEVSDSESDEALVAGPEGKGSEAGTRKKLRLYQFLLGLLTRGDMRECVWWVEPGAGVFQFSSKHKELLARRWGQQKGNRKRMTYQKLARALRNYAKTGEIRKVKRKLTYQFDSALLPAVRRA
Chain of ETV5 (P41161 whole entry): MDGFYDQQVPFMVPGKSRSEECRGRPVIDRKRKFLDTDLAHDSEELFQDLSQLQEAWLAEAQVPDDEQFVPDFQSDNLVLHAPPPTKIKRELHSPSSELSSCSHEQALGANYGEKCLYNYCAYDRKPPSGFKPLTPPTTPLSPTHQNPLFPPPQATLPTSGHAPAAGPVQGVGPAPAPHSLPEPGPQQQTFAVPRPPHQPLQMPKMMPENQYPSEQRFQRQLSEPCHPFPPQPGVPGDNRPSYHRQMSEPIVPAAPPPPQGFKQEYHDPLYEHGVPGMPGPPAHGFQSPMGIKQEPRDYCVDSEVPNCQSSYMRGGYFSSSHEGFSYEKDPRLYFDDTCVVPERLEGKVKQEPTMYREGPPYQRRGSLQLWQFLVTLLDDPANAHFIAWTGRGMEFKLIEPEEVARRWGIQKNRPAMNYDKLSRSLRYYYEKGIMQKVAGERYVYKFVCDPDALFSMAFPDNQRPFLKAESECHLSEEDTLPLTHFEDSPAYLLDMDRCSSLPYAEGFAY

Q: How did the binding signal (FLI1) turn out when TGCTTT was run?
A: 1.13 fold enrichment (6-mer frequency, TF over GST control)

Q: And the binding signal (ELK1)?
A: 1.12 fold enrichment (6-mer frequency, TF over GST control)

Q: What about the binding signal (GABPA) of the same sequence?
A: 1.12 fold enrichment (6-mer frequency, TF over GST control)

Q: What about the binding signal (ERG) of the same sequence?
A: 1.02 fold enrichment (6-mer frequency, TF over GST control)

Q: What about the binding signal (ELF1) of the same sequence?
A: 1.1 fold enrichment (6-mer frequency, TF over GST control)

Q: And the binding signal (EHF)?
A: 1.04 fold enrichment (6-mer frequency, TF over GST control)

Q: And the binding signal (SPI1)?
A: 1.14 fold enrichment (6-mer frequency, TF over GST control)

Q: And the binding signal (SPIB)?
A: 1.08 fold enrichment (6-mer frequency, TF over GST control)

Q: What about the binding signal (ELK3) of the same sequence?
A: 1.1 fold enrichment (6-mer frequency, TF over GST control)

Q: And the binding signal (FEV)?
A: 1.05 fold enrichment (6-mer frequency, TF over GST control)

Q: What about the binding signal (ETV5) of the same sequence?
A: 1.05 fold enrichment (6-mer frequency, TF over GST control)

Q: And the binding signal (HSF1)?
A: 1.05 fold enrichment (6-mer frequency, TF over GST control)

Q: And the binding signal (SPIC)?
A: 1.16 fold enrichment (6-mer frequency, TF over GST control)

Q: What about the binding signal (ELF4) of the same sequence?
A: 1.14 fold enrichment (6-mer frequency, TF over GST control)

Q: What about the binding signal (ELK4) of the same sequence?
A: 1.23 fold enrichment (6-mer frequency, TF over GST control)

Q: What about the binding signal (ETV2) of the same sequence?
A: 1.12 fold enrichment (6-mer frequency, TF over GST control)

Q: What about the binding signal (ELF3) of the same sequence?
A: 1.05 fold enrichment (6-mer frequency, TF over GST control)

Q: What about the binding signal (CRX) of the same sequence?
A: 1.09 fold enrichment (6-mer frequency, TF over GST control)

Q: And the binding signal (ETV1)?
A: 1.06 fold enrichment (6-mer frequency, TF over GST control)
